Screening data (PubChem)
tim10-1 inh = growth inhibitors of tim10-1 mutant yeast, primary screen, luminescence, uHTS; hit rate 2.2% among 330,000; inhibition, % at 20 µM; S. cerevisiae tim10-1 ts strain growth, BacTiter-Glo, 24 h;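 active = inhibition of at least 40%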;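 also: mutant grown at 25 °C; 0% = DMSO wells with yeast and 100% = wells holding no yeast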
SKKanGAS inh = S. pyogenes SKKanGAS growth inhibitors in kanamycin, primary screen, streptokinase expression inhibitor project, SKKanGAS strain, BacTiter-Glo luminescence | 6 h | inhibition, % at 7.5 µM | hit rate 1.3% among 300,000;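 active = mean replicate score, as percent of positive control median, at least 50; inconclusive = mean below 50 but one replicate at or above 50; inactive = mean and every replicate below 50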;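 also: strain carries kanamycin resistance gene driven by streptokinase promoter and grows in 40 µg/ml kanamycin; loss of luminescence reflects streptokinase promoter inhibition or plain growth inhibition; 0% = median of DMSO wells and 100% = positive control at its reference dose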
EBI2 antag = EBI2 receptor antagonists, beta-arrestin recruitment, primary screen, cell-based, luminescence, 7a,25-OHC stimulation, uHTS; G-protein coupled receptor 183 (Homo sapiens), P32249; 7a,25-OHC stimulated; inhibition, % at 5 µM; hit rate 0.81% among 360,000; AID 651636, 2012; in the data active = inhibition above about 38%;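 also: enzyme fragment complementation signal reports receptor beta-arrestin coupling in cells; 0% = agonist plus DMSO wells and 100% = wells without agonist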
Target sequence (P32249 whole entry, looked up, the tested form may be a part): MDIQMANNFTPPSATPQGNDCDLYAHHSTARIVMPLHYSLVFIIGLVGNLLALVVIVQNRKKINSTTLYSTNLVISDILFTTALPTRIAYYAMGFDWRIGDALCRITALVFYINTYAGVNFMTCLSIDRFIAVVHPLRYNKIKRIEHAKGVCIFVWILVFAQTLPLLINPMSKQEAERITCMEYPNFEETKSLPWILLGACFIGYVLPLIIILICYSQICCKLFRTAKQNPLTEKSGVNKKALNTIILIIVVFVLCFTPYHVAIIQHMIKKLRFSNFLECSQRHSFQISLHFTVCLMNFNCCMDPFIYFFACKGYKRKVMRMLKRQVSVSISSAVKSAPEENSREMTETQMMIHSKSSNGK
PfHsp90 set2 = growth inhibition of PfHsp90-expressing yeast, primary screen, antimalarial PfHsp90 inhibitor project, S. cerevisiae, BacTiter-Glo luminescence, single point, set 2. BacTiter-Glo ATP, 48 h; yeast lacking PDR1 and PDR3 efflux regulators. inhibition, % at 9.4 µM. hit rate 0.32% among 310,000;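 active = every replicate shows inhibition above about 80%, whatever the replicate mean, limit read from the data; inconclusive = mean inhibition reaches the set limit but some replicate falls short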;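 also: 0% = DMSO neutral controls and 100% = 20 µM radicicol positive controls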
TIM10 inh = growth inhibitors of isogenic TIM10 control yeast, primary screen, counter-screen for tim10-1 yeast inhibitor project, luminescence, uHTS. S. cerevisiae TIM10 strain growth, BacTiter-Glo luminescence, 24 h. AID 463195, 2010. hit rate 1.4% among 330,000. inhibition, % at 10 µM;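 active = inhibition of 40% or more at the single tested concentration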;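 also: wild-type TIM10 isogenic control strain grown at permissive 25 °C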
tim23-1 inh = growth inhibitors of tim23-1 mutant yeast, primary screen, luminescence, uHTS; hit rate 1.3% among 330,000; S. cerevisiae tim23-1 growth, BacTiter-Glo luminescence, 24 h; inhibition, % at 20 µM;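 active = growth inhibition of the mutant yeast at or above 50%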;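 also: temperature-sensitive mutant grown at 25 °C; plate controls were DMSO-treated mutant yeast for no effect and medium wells lacking yeast for full effect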
tim10-1 conf = growth inhibitors of tim10-1 mutant yeast, confirmation, single concentration, luminescence, S. cerevisiae; shares compounds with tim10-1 inh; S. cerevisiae tim10-1 ts strain growth, BacTiter-Glo, 24 h; inhibition, % at 20 µM; hit rate 56% among 7,400; AID 463213, 2010;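 active = inhibition of yeast growth at or above a set limit in either of two repeat tests at 20 µM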;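 also: tim10-1 mutant grown at permissive 25 °C to find synthetic lethal compounds; 0% = DMSO yeast wells and 100% = medium wells without yeast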
TIM10 conf = growth inhibitors of wild-type TIM10 yeast, confirmation, counter-screen for tim10-1 synthetic lethality project, single concentration, luminescence, S. cerevisiae; shares compounds with TIM10 inh; AID 463215, 2010; hit rate 63% among 4,600; inhibition, % at 10 µM; S. cerevisiae tim10 strain growth, BacTiter-Glo luminescence, 24 h;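 active = inhibition of yeast growth at or above a set limit in either of two replicates at 10 µM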;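 also: this counterscreen used the strain with wild-type TIM10; 0% = yeast with DMSO and 100% = medium wells lacking yeast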
tim23-1 conf = tim23-1 mutant yeast growth inhibitors, confirmation, luminescence, single concentration | shares compounds with tim23-1 inh | hit rate 83% among 4,400 | AID 463218, 2010 | S. cerevisiae tim23-1 growth, BacTiter-Glo luminescence, 24 h | inhibition, % at 20 µM;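 active = inhibition above about 39% in either of two replicate wells at 20 µM, limit read from the data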;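 also: temperature-sensitive tim23-1 mutant grown at 25 °C; 0% = DMSO wells with yeast and 100% = medium wells without yeast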
Active calls of the source: *; ? = inconclusive; . = no result given. A selection: hits, their analogues and other compounds. The true share with any hit is near 4.7%.

SMILES | tim10-1 inh | SKKanGAS inh | EBI2 antag | PfHsp90 set2 | TIM10 inh | tim23-1 inh | tim10-1 conf | TIM10 conf | tim23-1 conf
Oc1c(I)cc(I)c2cccnc12 | 71* | 92* | -3 | 109* | 53* | 69* | 65* | 76* | 56*
O=C(Nc1nc(-c2cccs2)c(C(=O)C(F)(F)F)s1)c1ccco1 | 56* | -7 | -2 | 2 | 56* | 62* | 73* | 59* | 79*
Cc1ccc([C@H]2C(C(=O)O)=CC[C@@H](c3cccc(Cl)c3)N2S(=O)(=O)c2ccc(C)cc2)cc1 | . | . | -2 | -18 | . | . | . | . | .
CCOC(=O)c1nnc(-c2cccs2)nc1NC(C)C | 47* | -9 | -6 | 3 | 23 | 55* | 42* | . | 44*
O=C(/C=C/c1ccc2c(c1)OCCCO2)c1ccccc1O | 53* | 12 | 18 | 32 | 60* | 50* | 46* | -8 | 35
C=C(C)COc1ccc(-c2n[nH]c(C)c2-c2ccc(OC)c(OC)c2)c(O)c1 | 44* | 21 | 2 | -6 | 41* | 43 | 33* | 38* | .
Cc1c(C(=O)N2CCN(c3ccccc3F)CC2)sc2nc(-c3ccccc3)cn12 | 54* | 22 | 7 | 9 | 54* | 53* | 54* | 51* | 75*
O=C(OCc1nnc(-c2ccccc2)o1)c1ccc([N+](=O)[O-])s1 | 57* | . | -16 | 13 | 79* | 56* | 68* | 86* | 73*
Cc1ccc(-c2csc(NC(=O)c3ccccc3F)c2C(=O)O)cc1 | 79* | 8 | -4 | 31 | 74* | 83* | 79* | 84* | 88*
CCSc1ccc(-c2cccc([N+](=O)[O-])c2)nn1 | 24 | -3 | 2 | -13 | 23 | 11 | . | . | .
CC1(C)CC(=O)C(C=NCC2CCN(C(=O)Cc3ccccc3)CC2)=C(O)C1 | 8 | 2 | -7 | -11 | -5 | 2 | . | . | .
O=[N+]([O-])c1nn(-c2ccc3c(c2)OCCO3)n(O)c1=NC1CCCCCC1 | 53* | 7 | -20 | -19 | 55* | 56* | 56* | 45* | 48*
C=C1/C=C(\C)[C@](C)(O)C[C@H](O)CC(=O)[C@H](O)[C@@H](O)[C@H](C)C[C@H](C)OC(=O)/C(C)=C/CC/C=C/[C@@H]2O[C@H]2C[C@H](C)C1 | -33 | . | . | . | 32 | 4 | . | . | .
Oc1ccccc1-c1cc(-c2ccccc2Cl)[nH]n1 | 73* | . | 27 | . | 64* | 76* | 53* | 58* | 12
CN(C)c1ccc(-n2cccc2/C=C/[N+](=O)[O-])cc1 | 86* | -6 | -39 | 107* | 92* | 90* | 86* | 95* | 78*
Cc1ccccc1-c1nnc(-c2ccc(Br)cc2)o1 | 14 | -17 | 16 | . | 15 | -6 | . | . | .
CC(=O)Nc1ccc(S(=O)(=O)N2CCSC2c2ccc(Cl)cc2)cc1 (configuration not stated) | 53* | 2 | 0 | 23 | 40* | 47 | 39* | -25 | .
COc1ccc(-n2c(=O)c3c4c(sc3n3c(=S)[nH]nc23)CCCC4)cc1 | 40 | 18 | -11 | -28 | 48* | 30 | 37* | 18 | .
COc1ccc(-c2cc(C(=O)N3CCCC3)no2)cc1 | 8 | -1 | -3 | -27 | -13 | 14 | . | . | .
O=C(O)CN1C(=O)/C(=C\c2cc(Br)ccc2OCc2ccc(F)cc2)SC1=S | 14 | ? | -2 | -11 | 23 | 33 | . | . | .
O=C1/C(=C/c2cccc([N+](=O)[O-])c2)CCc2ccccc21 | 42* | 3 | -71 | -21 | 39 | 54* | 59* | . | 26
COc1ccc(S(=O)(=O)CC(=O)c2cc3cccc(C)c3oc2=O)cc1 | 53* | 11 | 20 | 8 | -4 | 65* | -18 | . | 57*
O=c1[nH]c2ccccc2c(O)c1O | 2 | 2 | -5 | 25 | 13 | -1 | . | . | .
Cc1noc(C)c1COC(=O)c1ccccc1NC(=O)c1ccco1 | 15 | 13 | 8 | . | -4 | 35 | . | . | .
Cc1cc(Br)cc2c(C(=O)NCC3CCCO3)cc(-c3cccs3)nc12 (configuration not stated) | 31 | -3 | -12 | 15 | 7 | 17 | . | . | .
SMILES | tim10-1 inh | SKKanGAS inh | EBI2 antag | PfHsp90 set2 | TIM10 inh | tim23-1 inh | tim10-1 conf | TIM10 conf | tim23-1 conf
Cc1cc(C)cc(NC(=S)Nc2ccc(Cl)c(Cl)c2)c1 | 62* | 70* | -3 | 11 | 43* | 79* | 56* | 37* | 75*
CCc1nc2sc3ccccc3c(=O)c2c(=O)n1Cc1ccco1 | 69* | 5 | 0 | -80 | 34 | 53* | 61* | . | 62*
O=C(Nc1ccc(Nc2ccccc2)cc1)c1c(F)c(F)c(F)c(F)c1F | 13 | 20 | -6 | -26 | 11 | 21 | . | . | .
COc1cc(/C=C/C(=O)c2c(O)ccc3c(C)cc(=O)oc23)ccc1O | 78* | 33 | 8 | -33 | 57* | 73* | 72* | 73* | 82*
C=CC[C@@H]1C=C(C)C[C@H](C)C[C@H](OC)[C@H]2O[C@@](O)(C(=O)C(=O)N3CCCC[C@H]3C(=O)O[C@H](/C(C)=C/[C@@H]3CC[C@@H](O)[C@H](OC)C3)[C@H](C)[C@@H](O)CC1=O)[C@H](C)C[C@@H]2OC | 77* | 5 | . | . | 73* | 68* | 79* | 74* | 68*
COCCCC1CCN(Cc2cn[nH]c2-c2cc(OC)c(OC)c(OC)c2)CC1 | -11 | -9 | -5 | -7 | -16 | 0 | . | . | .
CCOc1ccccc1N1C(=O)c2ccc(S(=O)(=O)c3ccc(C(=O)O)cc3)cc2C1=O | -8 | 4 | -10 | -6 | 5 | 1 | . | . | .
COc1cccc(N2CCN(C(=O)c3ccc(OC)c(S(=O)(=O)NC4CC4)c3)CC2)c1 | . | . | -7 | . | . | . | . | . | .
N/C(=N\OC(=O)CCc1ccccc1)c1ccccc1Cl | 64* | 8 | 8 | -7 | 47* | 56* | 60* | 42* | 48*
N#CC1=C(N)Oc2n[nH]c(-c3cccs3)c2C1c1ccncc1 (configuration not stated) | 5 | -3 | -2 | 0 | -2 | 13 | . | . | .
